# Results: PubChem BioAssay (NCATS)
# Inconclusive results are not listed. A call without a number means that no potency is given here. Unmarked numbers belong to inactive results. Calls of active or inactive are those of the source. Calls follow the shape of the dose curve; as a rule, active = well fitted inhibition curve with a large enough effect; inconclusive = small, poorly fitted or top-dose-only effect; inactive = no such curve, though single readings can be large or run the other way. Where a SMILES comes first, the peptide text is derived from it. Bridges are numbered along the chain shown (N, C = ends). [ ]: non-standard residue; d: D form. NMeY = CN[CH](Cc1ccc(O)cc1)C(=O)O
# System: Zika virus NS2B-NS3 protease (unlinked complex)
# Test: Primary screen GU Rhodamine qHTS for Zika virus inhibitors: Unlinked NS2B-NS3 protease assay (AID 1347159); also: nearly all actives have a fitted effect of over 60% in size
# Conditions: Recombinant ZIKV NS2B-NS3 protease, Rhodamine110 substrate fluorescence; series mostly up to 107 µM
# Summary of the method: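 Unlinked NS2B/NS3, 25 nM; Rhod110 peptide, 1.5 microM; compounds, up to 114 microM. Reaction run 15 min at RT in 10 mM Tris-HCl pH 8.0, 0.01% Tween 20; kinetic fluorescence change fitted with a 4-parameter Hill model.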
# Potency is read from the fitted curve at half-maximal effect.
Structure (SMILES),Potency,"activity change, negative = inhibition"
COC(=O)C12CCC(C)C(C)C1C1=CCC3C4(C)CCC(OC(C)=O)C(C)(C)C4CCC3(C)C1(C)CC2 (stereo not given),inactive,
CN(C)C(=O)NC1CCC(CCN2CCN(c3cccc(Cl)c3Cl)CC2)CC1 (stereo not given),,13.9% [at 19.1 µM]
O=C(/C=C/c1ccccc1)OC[C@]12O[C@H]1[C@@H](O)[C@@H]1C=CO[C@@H](O[C@@H]3O[C@H](CO)[C@@H](O)[C@H](O)[C@H]3O)[C@@H]12,inactive,
CC(=O)c1c(O)cc(O[C@@H]2O[C@H](CO)[C@@H](O)[C@H](O)[C@H]2O)cc1O,31.6 µM (active),
CC1=C(/C=C/C(C)=C\C=C\C(C)=C/C(=O)O)C(C)(C)CCC1,20 µM (active),
CC(=O)OC1C(OC(=O)c2ccccc2)C2C(C)(C)CC(=O)CC2(C)C23CCC(C)(C2)C(O)CC13 (stereo not given),inactive,
COc1ccc(-c2cnc3ccc(NCc4ccc(S(N)(=O)=O)cc4)nn23)cc1OC,inactive,
O=C(CC(c1ccccc1)c1ccccc1)N1CCN(C(c2ccccc2)c2ccccc2)CC1,inactive,
COc1ccc(-n2[nH]c(=O)c3[nH]c4cc(Cl)ccc4c(=O)c3c2=O)c(C)c1,56.2 µM (active),
C[C@@H]1O[C@@H](O[C@H]2[C@H](O)[C@@H](O)[C@H](OC[C@H]3O[C@@H](OC(=O)[C@]45CCC(C)(C)C[C@H]4C4=CCC6[C@@]7(C)CC[C@H](O[C@@H]8OC[C@H](O)[C@H](O[C@@H]9O[C@H](CO)[C@@H](O)[C@H](O)[C@H]9O)[C@H]8O)[C@@](C)(CO)C7CC[C@@]6(C)[C@]4(C)CC5)[C@H](O)[C@@H](O)[C@@H]3O)O[C@@H]2CO)[C@H](O)[C@H](O)[C@H]1O (stereo not given in full),,4.91% [at 19.1 µM]
C=CC(=O)N1CCN(C(=O)CNc2cc(I)c(Cl)cc2O)CC1,inactive,
CCOc1cc(CC(=O)NC(CC(C)C)c2ccccc2N2CCCCC2)ccc1C(=O)O (stereo not given),20 µM (active),
CC(C)(C)C(=O)CN1C(=O)[C@H](NC(=O)Nc2cccc(C(=O)O)c2)CN(C2CCCCC2)c2ccccc21,10 µM (active),
C=C1C(OC2OCC(O)C(O)C2O)CC2C(C)(C)C(O)CCC2(C)C1CC/C(C)=C\CO (stereo not given),inactive,
CC(C)=CCC/C(C)=C/CC/C(C)=C/COC1OC(COC2OCC(OC3OCC(O)C(O)C3O)C(O)C2O)C(O)C(OC2OC(C)C(OC3OC(C)C(OC4OCC(OC5OC(C)C(O)C(O)C5O)C(O)C4O)C(O)C3O)C(O)C2O)C1O (stereo not given),,15.4% [at 19.1 µM]
Cc1cn(C2C=CC(CO)O2)c(=O)[nH]c1=O (stereo not given),inactive,
CC1(C)CC[C@]2(C(=O)O[C@@H]3O[C@H](CO)[C@@H](O)[C@H](O)[C@H]3O)CC[C@]3(C)C(=CCC4[C@@]5(C)C[C@@H](O)[C@H](O)[C@@](C)(CO)C5CC[C@]43C)C2[C@@H]1O (stereo not given in full),10 µM (active),
CC/C=C\CC1C(=O)C=CC1(CCCCCCCC(=O)O)OC(C)=O (stereo not given),7.08 µM (active),
CC(=O)c1ccc(O[C@@H]2O[C@H](CO)[C@@H](O)[C@H](O)[C@H]2O)cc1,inactive,
CCC(C)C1NC(=O)C2CCCN2C(=O)C(NC(C)=O)C(C)OC(=O)C(Cc2ccc(OC)cc2)N(C)C(=O)C2CCCN2C(=O)C(C(C)C)NC1=O (stereo not given) (Ac-TPIVP[NMeY](Me); ester 1-C; configuration not given here),inactive,

Structure (SMILES),Potency,"activity change, negative = inhibition"
O=C(OC[C@@]1(O)CO[C@@H](O[C@H]2[C@H](Oc3ccc(O)cc3)O[C@H](CO)[C@@H](O)[C@@H]2O)[C@@H]1O)c1ccc(O)cc1,inactive,
COc1c2c(cc3c1-c1c(cc4c(c1OC)OCO4)CC(C)C(C)C3)OCO2 (stereo not given),inactive,
CC(C)CCC1(O)C(=O)C(C)(C)C(O[C@@H]2O[C@H](CO)[C@@H](O)[C@H](O)[C@H]2O)C(C)(C)C1O (stereo not given in full),35.5 µM (active),
CC(NC(=O)C(O)C(C)C)C(=O)NC1C(=O)N(C)CCc2ccccc21 (stereo not given),inactive,
Cc1c(CN2CCN(C(=O)C(C)O)CC2)sc2c(N3CCOCC3)nc(-c3cnc(N)nc3)nc12 (stereo not given),inactive,
COc1c/c(=C2\C=c3ccccc3=N2)[nH]/c1=C\c1[nH]c(C)cc1C,inactive,
CC(C)CCC(=O)CC1c2ccccc2C(=O)N1c1ccc2ccc(Cl)nc2n1 (stereo not given),inactive,
CC1CCC23COC(=O)C2=CC(O)CC3C1(C)CCC1=CC(O)OC1=O (stereo not given),8.91 µM (active),
C[C@H](Oc1ccc(S(C)(=O)=O)cc1C(=O)N1CCN(c2ncc(C(F)(F)F)cc2F)CC1)C(F)(F)F,inactive,
COc1ccc(N2CCOCC2)c2sc(NC(=O)N3CCC(C)(O)CC3)nc12,inactive,
CC(=O)O[C@@H]1[C@H](O)[C@@H](O[C@@H]2O[C@@H](C)[C@H](O[C@@H]3OC[C@@H](O)[C@H](O[C@@H]4OC[C@@H](O)[C@H](O)[C@H]4O)[C@H]3O)[C@@H](O[C@@H]3O[C@H](CO)[C@@H](O)[C@H](O)[C@H]3O)[C@H]2O)[C@H](OC(=O)[C@]23CCC(C)(C)C[C@H]2C2=CCC4[C@@]5(C)CC[C@H](O[C@@H]6O[C@H](C(=O)O)[C@@H](O)[C@H](O[C@@H]7OC[C@@H](O)[C@H](O)[C@H]7O)[C@H]6O[C@@H]6O[C@H](CO)[C@H](O)[C@H](O)[C@H]6O)[C@@](C)(C=O)C5CC[C@@]4(C)[C@]2(C)CC3)O[C@@H]1C (stereo not given in full),,-1.88% [at 19.1 µM]
CC(C)=CCC/C(C)=C/Cc1ccc(O)c(C2OC(=O)c3cc(C(=O)O)cc(O)c32)c1O (stereo not given),2.24 µM (active),
COc1cc2c3c(cc4ccccc4c3c1O)NC2=O,22.4 µM (active),
COc1cc(O)c([C@@H](CC(=O)N2CC(C)CC(C)C2)c2ccc3c(c2)OCO3)c(OC)c1 (stereo not given in full),inactive,
CC(=O)O[C@@](C)(C(=O)/C=C/C(C)(C)O)[C@H]1[C@H](O)C[C@@]2(C)[C@@H]3CC=C4[C@@H](C=C(O)C(=O)C4(C)C)[C@]3(C)C(=O)C[C@]12C,inactive,
CCc1cc(CN2CC(C(=O)O)C2)sc1-c1noc(-c2ccc(Oc3ccccc3)cc2)n1,3.98 µM (active),
C[C@@H]1O[C@@H](O[C@@H]2[C@@H](O)[C@H](O[C@H]3CC[C@@]4(C)C(CC[C@]5(C)C4CC=C4[C@@H]6CC(C)(C)CC[C@]6(C(=O)O[C@@H]6O[C@H](CO)[C@@H](O)[C@H](O)[C@H]6O)CC[C@]45C)C3(C)C)O[C@H](C(=O)O)[C@H]2O)[C@H](O)[C@H](O)[C@H]1O (stereo not given in full),inactive,
Cc1noc(-c2ccc(-c3ccc(CC(=O)O)cc3)cc2)c1NC(=O)O[C@H](C)c1ccccc1,14.1 µM (active),
CC(C)c1cc2c(c(O)c1O)[C@@]13CCCC(C)(C)[C@@H]1[C@H](OC3=O)C2=O,8.91 µM (active),
CC(C)C(N)C(=O)OCCOCn1cnc2c(=O)[nH]c(N)nc21 (stereo not given),inactive,
